Source: PubChem
mcGAS RapidFire: inhibitors of mouse cGAS. recombinant mouse cGAS, cGAMP by RapidFire MS. 130,000 compounds, 0.18% hits. AID 1259397. inhibition, % at 12.5 µM. Q8C6L5;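 active = inhibition of cGAS enzyme activity at or above 60%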;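 also: enzyme stimulated by 45 bp dsDNA with ATP and GTP substrates; cGAMP share of summed cGAMP plus half ATP and half GTP signals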
Target sequence (Q8C6L5 whole entry, looked up): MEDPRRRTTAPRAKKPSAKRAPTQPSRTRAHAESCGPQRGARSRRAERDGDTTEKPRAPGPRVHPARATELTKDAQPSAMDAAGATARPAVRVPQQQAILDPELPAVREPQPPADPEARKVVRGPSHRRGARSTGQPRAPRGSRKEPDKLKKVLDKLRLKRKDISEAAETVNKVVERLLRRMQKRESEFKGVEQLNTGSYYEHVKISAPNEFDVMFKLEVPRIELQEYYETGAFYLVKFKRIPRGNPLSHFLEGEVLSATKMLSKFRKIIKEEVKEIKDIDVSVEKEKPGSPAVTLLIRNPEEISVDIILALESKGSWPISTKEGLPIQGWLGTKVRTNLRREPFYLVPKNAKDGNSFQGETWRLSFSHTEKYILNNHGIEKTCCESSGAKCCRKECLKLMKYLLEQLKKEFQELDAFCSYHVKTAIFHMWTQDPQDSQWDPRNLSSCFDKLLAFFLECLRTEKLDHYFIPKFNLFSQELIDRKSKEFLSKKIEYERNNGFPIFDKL
* hit, by the source's call; ! = not confirmed by another sample. The full list was thinned out, with hits kept by preference.

SMILES | mcGAS RapidFire
CCNc1ccnc(N(C)CCc2ccccn2)n1 | -14
CCOC(=O)c1cc(S(=O)(=O)NC(C)(C)C)cn1C | -8
CCOc1ccc2nc3cc(N)ccc3c(N)c2c1 | 92*!
O=c1[nH]c2c(-c3ccccc3)c(O)cn2c2c1sc1ccccc12 | 70*
S=c1[nH]nc(-c2sc3ccccc3c2Cl)o1 | 92*
CC1CN(S(=O)(=O)c2ccc(OC(F)F)c(Cl)c2)CC(c2ccccc2)O1 (centres undefined) | -11
CC(C)=NNc1nc(Cl)c(C#N)c(Cl)c1Cl | 75*
Cc1nc2c(C)cccn2c(=O)c1NC(=O)C1CCCCC1 | -5
O=S(=O)(N1CCOCC1)N1CCN(c2ncccn2)CC1 | 23
CCOc1c(CC)cnc2c1c(=O)n(Cc1cc(OC)cc(OC)c1)c(=O)n2C | -6
O=C(c1ccc2c(c1)OCO2)N1CCCC(OCc2ccc(F)c(F)c2)C1 (centres undefined) | -3
CCOc1cccc(COC(=O)c2cc(C)nn2C)n1 | -6
COc1ccc(-c2[nH]ncc2CN2CCCCC2CCNC(C)=O)c(OC)c1 (centres undefined) | 4
O=C1NC(=S)SC1=Cc1cccnc1 | 19
c1ccc2c(c1)ncn1nc(CN3CCCCC3)nc21 | -5
Cc1c(-n2[nH]nnc2=S)c(=O)n(-c2ccccc2)n1C | -6
O=C(Nc1ccccc1OCC(F)(F)F)C1CCOCC1 | -2
Cn1ccnc1CN1CCN(C(=O)CC(c2ccccc2)c2ccccc2F)CC1 (centres undefined) | -9
CC(C)OCC(=O)N(C)CC1(C)CCN(C)C1 (centres undefined) | -10
COc1ccc(C=Cc2sc3ccccc3[n+]2CCCS(=O)(=O)O)cc1OCc1ccccc1 | -2
CN(C)C(=O)c1cc(Cl)c(Cl)c(Cl)c1Cl | -4
C=CCSc1nnc(N)s1 | -7
CC(C(=O)Nc1ccc(Cl)cn1)N(C)CC(=O)Nc1c(Cl)cccc1Cl (centres undefined) | -7
O=c1c(O)c(-c2ccc(O)c(O)c2)oc2c(O[C@@H]3O[C@H](CO)[C@H](O)[C@@H](O)[C@H]3O)c(O)cc(O)c12 | 1
CNC(=O)c1ccc(-c2ccc(OC)c3ncccc23)s1 | -8
SMILES | mcGAS RapidFire
O=c1c(O)cccc2cc(O)c(O)c(O)c12 | 65*
COCCCNc1nc2nonc2nc1N1CCCN(Cc2cccs2)CC1 | -4
CCCCN(CC)C(=O)c1c(C(F)(F)F)nn(C2CCCN(C)C2)c1C (centres undefined) | -6
CCOC(=O)c1cc(C(=O)OCC)c2c(C)cc(C)cc(C)c1-2 | 88*
COc1cc(C=C2SC(=S)NC2=O)cc(OC)c1 | -5
CN(Cc1cccc(Cl)c1)C(=O)c1cc(CN2CCCC(O)C2)on1 (centres undefined) | -10
CC(=O)Oc1ccc(Cn2c(C)c(C(=O)NCc3ccccn3)sc2=O)cc1 | -4
Cc1oc2ncn(C)c(=O)c2c1C(=O)Nc1cccc(COCC2CC2)c1 | 94*
CCCn1cc(NC(=O)c2cc(-c3ccccc3)on2)cn1 | 72*
COc1ccc(-c2cn(-c3ccccc3)nc2C(=O)N2CCNC(=O)C2)cc1OC | 0
N#CCC(=O)Nc1sc2c(c1C(N)=O)CCCC2 | 91*
O=C(CN1c2cccc3cccc(c23)S1(=O)=O)c1c[nH]c2ccccc12 | 87*
O=C(Nc1ccc2c(c1)CN(Cc1cccn1-c1ncccn1)CC2)C1CCCO1 (centres undefined) | -2
Cc1cccnc1NC(=O)C(C)(C)n1nc(-c2ccccc2)ccc1=O | -7
CCn1c(O)c(C2=c3ccccc3=NC2=O)sc1=S | 7
CCCCn1c(N)cc(=O)[nH]c1=O | -4
CC1C(c2cccs2)=[N+]([O-])C(C)(c2ccc(Br)cc2)N1O (centres undefined) | -19
CCOC(=O)C1=C(C)NC(=O)C(C#N)C1c1ccc([N+](=O)[O-])cc1 (centres undefined) | -7
O=C(NCc1cccnc1)c1ccc2oc(-c3cccc(F)c3)nc2c1 | -9
O=C1C2Sc3[nH]c(=O)sc3C(c3ccc(O)cc3)C2C(=O)N1c1ccc(Cl)cc1 (centres undefined) | 0
OCc1csc(-c2ccnc3[nH]ccc23)n1 | -11
O=S(=O)(c1ccc(Cl)cc1)C1(S(=O)(=O)c2ccc(Cl)cc2)CCCC1 | -19
O=C(O)CN1C(=O)/C(=C2/C(=O)N(CC(=O)O)c3ccccc32)SC1=S | 4
CCNC(=O)C1(C)CCN1CCC(=O)c1ccc(Br)cc1 (centres undefined) | -4
O=C(Nc1n[nH]c(=S)s1)c1cccs1 | 76*
SMILES | mcGAS RapidFire
CCOC(=O)C=C1SCC(=O)N1CC(=O)OCC | -8
COCCNC(=O)c1cc(N2CCCN(C)CC2)ccn1 | -16
CCC(CNCc1nccn1C)Oc1cccc(F)c1 (centres undefined) | -3
CN1CCC(C(=O)NC(c2ccc(F)cc2)C2CCCC2)CC1=O (centres undefined) | -7
O=C(O)C12CC3CC(CC(C3)C1)C2 | -3
COc1ccc(Nc2ncccc2C#N)cc1N1CCCC1=O | -7
O=C(c1cccs1)c1cccs1 | -7
N#Cc1ccccc1NC(=O)c1c(-c2ccccc2)c(-c2ccccc2)n[nH]c1=O | -3
CCOC(=O)c1[nH]nc(-c2ccc(C)cc2)c1C | -13
S=c1[nH]nc2c3ccccc3ncn12 | 87*
O=C(O)c1cc(-c2c(F)cccc2F)nc2cc3c(cc12)OCCO3 | 1
COc1ccc(CNC(=O)C(C)N2CCOCC2)cc1OC (centres undefined) | -12
Nc1nnc(Sc2ncc([N+](=O)[O-])s2)s1 | 67*
N#Cc1ccccc1NC(=O)C1=COCCO1 | -8
CC(=O)C1=C(c2ccc(C3CCCCC3)cc2)N(C(C)=O)n2cnnc2S1 | -1
Cc1cc2oc(=O)cc(CN3CC(C)OC(C)C3)c2cc1C(C)C (centres undefined) | -1
Cc1ccc2c(c1)c(CNC(=O)C1CNCC(=O)N1)nn2C (centres undefined) | 64*
COc1coc(C(=O)Nc2nc3ccccc3s2)cc1=O | 15
N#CC(=Cc1ccc(F)cc1)c1nnc2n1CCCCC2 | 44
CCc1ccccc1-n1ccc2nc(N3CCCCC3)ncc2c1=O | -18
COC(=O)c1sc(N)nc1C1CC1 | -7
CC(C)n1nccc1NC(=O)COc1ccccc1C#N | 3
Cc1ccc(N2Cc3ccccc3C2=O)cc1 | -5
O=C(Cn1ncnn1)N1CCC(N2CCCC(C(=O)N3CCCC3)C2)CC1 (centres undefined) | -12
Cc1ccccc1CN1C(=O)C(C)Sc2ccc(-c3ccco3)cc21 (centres undefined) | 46
SMILES | mcGAS RapidFire
O=c1oc2ccc(O)cc2s1 | 1
COC(=O)c1ccc(C2c3sc(=O)[nH]c3SC3C(=O)N(CC(=O)O)C(=O)C32)cc1 (centres undefined) | 11
COc1cccc(-c2nc(-c3c[nH]c4ccccc34)cs2)c1OC | -2
CCOC(=O)c1[nH]c(C)c(C(=O)N[C@@H]2C[C@@H](CO)N(C)C2)c1C | -10
Cc1c(C(=O)NC2(C#N)CCCC2)cnn1-c1cccc(C(F)(F)F)c1 | -1
Oc1c2cccnc2cn1CCC(c1ccccc1)c1ccco1 (centres undefined) | -14
CC(C(=O)Nc1ccc(Cl)cn1)N(C)Cc1ccsc1 (centres undefined) | 83*
N#Cc1c(C2CCOC2)cc(-c2ccc(O)cc2)nc1N (centres undefined) | -14
Oc1oc(-c2cccc3ccccc23)nc1C=Nc1cccc(F)c1 | -6
